# Source: PubChem BioAssay (Tox21)
# Values without a mark were called inactive. Inconclusive results are not listed. Where a call stands in place of a potency, no number is given. The source made the active and inactive calls. Unless noted, calls follow the shape of the dose curve; as a rule, active = well fitted curve in the direction sought with a large enough effect in the repeat runs; inconclusive = weak or mixed curves; inactive = no such curve, though single readings can be large; an effect the other way counts as inactive or inconclusive.
# Columns and labels:
# [1] = qHTS assay to test for compound auto fluorescence at 535 nm (green) in HEK293 cells (AID 720680)
# [2] = qHTS assay to test for compound auto fluorescence at 460 nm (blue) in HEK293 cell free culture (AID 720681)
# In short: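 Test compounds were pinned into cell-free culture medium (DMEM with 10% FBS) and fluorescence was read directly at Ex/Em 405/460 nm. Signals were expressed as fluorescence equivalents of triamterene, with DMSO vehicle as control.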
# [3] = qHTS assay to test for compound auto fluorescence at 535 nm (green) in HEK293 cell free culture (AID 720682)
# In short: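 Fluorescein serves as the green reference fluorophore; each compound's intrinsic emission at 535 nm (excitation 485 nm) is reported as an equivalent amount of that dye, measured in serum-containing DMEM without cells.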
# [4] = qHTS assay to test for compound auto fluorescence at 590 nm (red) in HEK293 cell free culture (AID 720683)
# In short: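 Tox21 10K library compounds were pinned into cell-free DMEM with 10% FBS and fluorescence was read at excitation 540 nm. Activity is expressed as Rose Bengal sodium equivalency.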
# [5] = qHTS assay to test for compound auto fluorescence at 590 nm (red) in HepG2 cell free culture (AID 720684)
# In short: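 Measured in medium alone (MEM containing 10% FBS) following pintool addition of compound; emission at 590 nm with 540 nm excitation, referenced to Rose Bengal sodium.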
# [6] = qHTS assay to test for compound auto fluorescence at 460 nm (blue) in HepG2 cell free culture (AID 720685)
# In short: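 Compound (23 nL) or DMSO pinned into cell-free MEM with 10% FBS; blue fluorescence read at 405/460 nm excitation/emission, expressed as auto-fluorescence equivalency to triamterene.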
# [7] = qHTS assay to test for compound auto fluorescence at 535 nm (green) in HepG2 cell free culture (AID 720686)
# [8] = qHTS assay to test for compound auto fluorescence at 460 nm (blue) in HepG2 cells (AID 720687)
# In short: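 Cells (2,000/well in MEM with 10% FBS) attached overnight at 37 C, then were exposed to compound or DMSO for 1 hr at 37 C, 5% CO2. Fluorescence read at Ex/Em 405/460 nm, expressed as triamterene-equivalent signal.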
# [9] = molecular target: Glucocorticoid receptor (Homo sapiens) (UniProt P04150); assay: qHTS assay to identify small molecule agonists of the glucocorticoid receptor (GR) signaling pathway (AID 720691; active = well fitted activation curve with a large enough effect in the signal ratio in the repeat runs, not every such curve was filed as active; the % refers to the signal ratio)
# Glucocorticoid receptor (Homo sapiens), sequence (P04150 whole entry, looked up): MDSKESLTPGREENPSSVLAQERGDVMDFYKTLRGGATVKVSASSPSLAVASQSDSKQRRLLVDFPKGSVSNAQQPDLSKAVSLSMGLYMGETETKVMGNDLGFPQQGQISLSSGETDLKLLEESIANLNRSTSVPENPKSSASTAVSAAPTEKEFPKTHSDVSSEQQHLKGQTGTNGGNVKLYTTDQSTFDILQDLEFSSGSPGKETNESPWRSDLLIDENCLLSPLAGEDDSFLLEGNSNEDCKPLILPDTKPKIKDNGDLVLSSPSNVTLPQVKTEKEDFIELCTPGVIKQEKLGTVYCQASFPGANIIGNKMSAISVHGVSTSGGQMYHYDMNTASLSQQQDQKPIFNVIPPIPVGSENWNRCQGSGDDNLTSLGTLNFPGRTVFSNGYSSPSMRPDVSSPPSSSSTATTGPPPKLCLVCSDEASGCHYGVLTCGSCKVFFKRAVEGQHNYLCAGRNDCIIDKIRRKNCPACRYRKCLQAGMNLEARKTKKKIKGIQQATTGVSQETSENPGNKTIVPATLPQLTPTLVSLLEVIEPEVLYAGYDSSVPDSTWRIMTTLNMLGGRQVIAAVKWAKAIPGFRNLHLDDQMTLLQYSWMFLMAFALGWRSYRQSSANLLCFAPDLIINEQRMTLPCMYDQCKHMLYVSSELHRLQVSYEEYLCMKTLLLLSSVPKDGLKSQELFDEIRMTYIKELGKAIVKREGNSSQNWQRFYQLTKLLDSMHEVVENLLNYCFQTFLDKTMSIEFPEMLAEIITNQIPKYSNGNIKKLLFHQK
# In short: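 qHTS in GR-bla HeLa cells: 4 h settling at 37 C/5% CO2, 18 h compound incubation at 37 C, 2 h LiveBLAzer B/G FRET substrate at room temperature, fluorescence intensity measured.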
# [10] = qHTS assay to identify small molecule antagonists of the glucocorticoid receptor (GR) signaling pathway - cell viability counter screen (AID 720693); also: nearly all actives have a fitted effect of over 55% in size
# [11] = qHTS assay for identifying genotoxic compounds that show differential cytotoxicity against isogenic chicken DT40 cell lines with known DNA damage response pathways - wild type cell line (AID 743012); also: nearly all actives have a fitted effect of over 60% in size; also: potency is read from the fitted curve at half-maximal effect
# In short: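 First, wild type DT40 cells were plated at 300 per well and equilibrated about 0.5 h at 37 C/5% CO2. Next, compounds in DMSO were added and exposure lasted 40 h. Finally, CellTiter-Glo was added for 30 min at room temperature and luminescence recorded.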
# [12] = qHTS assay for identifying genotoxic compounds that show differential cytotoxicity against isogenic chicken DT40 cell lines with known DNA damage response pathways - Rev3 mutant cell line (AID 743014); also: nearly all actives have a fitted effect of over 55% in size; also: potency is read from the fitted curve at half-maximal effect
# [13] = qHTS assay for identifying genotoxic compounds that show differential cytotoxicity against isogenic chicken DT40 cell lines with known DNA damage response pathways - Rad54/Ku70 mutant cell line (AID 743015); also: nearly all actives have a fitted effect of over 60% in size; also: potency is read from the fitted curve at half-maximal effect
# [14] = qHTS assay to identify small molecule antagonists of the androgen receptor (AR) signaling pathway - cell viability counter screen (AID 743033; also: nearly all actives have a fitted effect of over 45% in size)
# [15] = qHTS assay to identify small molecule antagonists of the androgen receptor (AR) signaling pathway using the MDA cell line - cell viability counter screen (AID 743041; also: nearly all actives have a fitted effect of over 45% in size)
# In short: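 Viability counter screen run alongside the AR antagonist reporter: cells seeded 5 h before compound, R1881 added, 16 h incubation at 37C without CO2, fluorescent CellTiter-Fluor signal quantified.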
# [16] = qHTS assay to identify small molecule antagonists of the thyroid receptor (TR) signaling pathway - cell viability counter screen (AID 743064); also: nearly all actives have a fitted effect of over 50% in size
# In short: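 Fluorescence from CellTiter-Fluor, added after 23.5 h exposure at 37 °C, reported viability of GH3.TRE-Luc cells co-treated with compound and 1 nM T3. Measured in the same wells as the luciferase TR readout.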
# [17] = molecular target: Glucocorticoid receptor (Homo sapiens) (UniProt P04150); assay: qHTS assay to identify small molecule antagonists of the glucocorticoid receptor (GR) signaling pathway (AID 720692; active = well fitted inhibition curve with a large enough effect in the signal ratio in the repeat runs, not every such curve was filed as active; the % refers to the signal ratio; also: potency is read from the fitted curve at half-maximal effect)
# In short: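 Inhibition of glucocorticoid signalling is measured in HeLa cells with a GRE-controlled beta-lactamase reporter; cells are co-treated with compound and 5 nM dexamethasone (final) for 18 h before FRET substrate readout.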
# [18] = molecular target: Androgen receptor (Homo sapiens) (UniProt P10275); assay: qHTS assay to identify small molecule antagonists of the androgen receptor (AR) signaling pathway (AID 743035; active = well fitted inhibition curve with a large enough effect in the signal ratio in the repeat runs, not every such curve was filed as active; the % refers to the signal ratio)
# Androgen receptor (Homo sapiens), sequence (P10275 whole entry, looked up): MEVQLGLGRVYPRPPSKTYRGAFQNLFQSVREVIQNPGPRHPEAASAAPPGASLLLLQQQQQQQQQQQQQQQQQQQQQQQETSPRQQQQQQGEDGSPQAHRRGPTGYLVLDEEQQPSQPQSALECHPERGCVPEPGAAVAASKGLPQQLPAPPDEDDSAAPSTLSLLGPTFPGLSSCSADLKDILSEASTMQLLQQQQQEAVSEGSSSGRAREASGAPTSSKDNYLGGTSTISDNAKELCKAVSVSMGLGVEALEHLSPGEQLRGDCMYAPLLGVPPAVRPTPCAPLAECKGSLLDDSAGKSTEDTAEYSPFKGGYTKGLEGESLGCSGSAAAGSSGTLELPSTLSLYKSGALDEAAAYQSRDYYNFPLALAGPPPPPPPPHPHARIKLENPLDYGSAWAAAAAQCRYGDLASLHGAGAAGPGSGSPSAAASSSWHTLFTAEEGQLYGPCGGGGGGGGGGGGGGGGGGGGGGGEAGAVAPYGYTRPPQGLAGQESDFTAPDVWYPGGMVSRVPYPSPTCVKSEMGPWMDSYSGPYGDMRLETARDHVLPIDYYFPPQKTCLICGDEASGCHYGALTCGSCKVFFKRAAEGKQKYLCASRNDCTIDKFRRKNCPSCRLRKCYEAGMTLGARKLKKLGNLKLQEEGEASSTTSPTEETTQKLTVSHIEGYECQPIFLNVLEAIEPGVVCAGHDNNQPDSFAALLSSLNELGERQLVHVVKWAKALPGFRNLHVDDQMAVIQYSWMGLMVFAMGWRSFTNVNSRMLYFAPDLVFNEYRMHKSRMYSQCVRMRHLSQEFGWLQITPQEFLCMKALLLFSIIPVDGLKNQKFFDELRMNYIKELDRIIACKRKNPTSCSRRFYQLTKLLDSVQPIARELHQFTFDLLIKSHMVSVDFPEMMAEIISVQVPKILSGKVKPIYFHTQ
# In short: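 Beta-lactamase FRET read (2 h RT incubation with LiveBLAzer B/G) following 16 h of compound plus R1881 treatment of AR-UAS-bla HEK293 cells, which had been pre-incubated 4 h at 37C.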
# [19] = molecular target: Androgen receptor (Homo sapiens) (UniProt P10275); assay: qHTS assay to identify small molecule agonists of the androgen receptor (AR) signaling pathway (AID 743036; active = well fitted activation curve with a large enough effect in the signal ratio in the repeat runs, with a control signal flat, not every such curve was filed as active; the % refers to the signal ratio)
# In short: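 Fluorescence from a beta-lactamase FRET substrate served as read-out in AR-UAS-bla GripTite HEK293 cells. Cells were treated with DMSO-dissolved compounds for 16 h at 37C, then with LiveBLAzer B/G substrate for 2 h at room temperature.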
# [20] = molecular target: Androgen receptor (Homo sapiens) (UniProt P10275); assay: qHTS assay to identify small molecule agonists of the androgen receptor (AR) signaling pathway using the MDA cell line (AID 743040; also: nearly all actives have a fitted effect of over 20% in size)
# In short: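 Luminescence from ONE-Glo, read after 30 min at room temperature, reflects MMTV-driven luciferase in MDA-kb2 cells (AR- and GR-responsive). Treatment lasted 16 h at 37C, 0% CO2.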
SMILES,outcome [1],outcome [2],outcome [3],outcome [4],outcome [5],outcome [6],outcome [7],outcome [8],Potency [9],Potency [10],Potency [11],Potency [12],Potency [13],Potency [14],Potency [15],Potency [16],Potency [17],Potency [18],outcome [19],outcome [20]
O=C1CCCCC1Cl (configuration not stated),inactive,inactive,inactive,inactive,inactive,inactive,inactive,inactive,inactive,inactive,inactive,inactive,inactive,inactive,inactive,inactive,–,–,–,–
C(COCC1CO1)OCC1CO1 (configuration not stated),inactive,inactive,inactive,inactive,inactive,inactive,inactive,inactive,inactive,–,6.86 µM (active),1.54 µM (active),8.63 µM (active),inactive,inactive,inactive,inactive,–,–,–
CCN(CC)C1CCCCC1,inactive,inactive,inactive,inactive,inactive,inactive,inactive,inactive,inactive,inactive,–,–,–,inactive,inactive,inactive,inactive,inactive,inactive,inactive
CCN(CC)CCOC(=O)C(O)(c1ccccc1)c1ccccc1,inactive,inactive,inactive,inactive,inactive,inactive,inactive,inactive,inactive,inactive,inactive,inactive,inactive,inactive,–,inactive,–,–,–,–
C=CC1(C)OC(=O)N(c2cc(Cl)cc(Cl)c2)C1=O (configuration not stated),inactive,inactive,inactive,inactive,inactive,inactive,inactive,inactive,inactive,–,inactive,–,61.1 µM (active),inactive,inactive,–,inactive,–,–,–
CC#Cc1cc(C)nc(Nc2ccccc2)n1,inactive,inactive,inactive,inactive,inactive,inactive,inactive,inactive,inactive,–,54.4 µM (active),61.1 µM (active),54.4 µM (active),inactive,inactive,inactive,54.9 µM (active),–,–,–
OP(O)c1ccccc1,inactive,inactive,inactive,inactive,inactive,inactive,inactive,inactive,inactive,–,inactive,inactive,inactive,inactive,inactive,–,inactive,inactive,inactive,inactive
O=[N+]([O-])CCO,inactive,inactive,inactive,inactive,inactive,inactive,inactive,inactive,inactive,–,inactive,–,inactive,inactive,inactive,inactive,inactive,–,–,–
